Results on one sequence are retold here after paper PMC7862700, “An all-to-all approach to the identification of sequence-specific readers for epigenetic DNA modifications on cytosine”.

What all share (assay): DAPPL (digital affinity profiling via proximity ligation, sequencing); 10 mM Tris-HCl pH 7.5, 50 mM NaCl, 1 mM DTT, 4% glycerol, room temperature, 30 min; GST-TFs on glutathione beads, 16-mer random dsDNA library, 0.1% formaldehyde crosslink after washing; high values mean tight binding
One assay deals with T1, FEV (Homo sapiens, UniProt Q99581 1-238).
T1 sequence: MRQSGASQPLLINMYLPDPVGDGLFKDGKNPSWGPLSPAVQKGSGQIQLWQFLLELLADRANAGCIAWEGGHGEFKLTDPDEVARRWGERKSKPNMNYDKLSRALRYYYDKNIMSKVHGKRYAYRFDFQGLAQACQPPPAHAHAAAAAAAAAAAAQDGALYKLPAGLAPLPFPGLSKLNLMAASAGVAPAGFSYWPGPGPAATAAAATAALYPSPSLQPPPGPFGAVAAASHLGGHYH
To be noted: protein: recombinant; tags: N-terminal GST; dsDNA, one strand shown. The method in brief:
(§1)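 Pools of DNA-barcoded human transcription factors, expressed in yeast as GST fusions on glutathione beads and combined with a tag-only sample, were incubated with 200 nmole of a 16-mer random double-stranded DNA library. Incubation took 30 min at room temperature in Tris/NaCl/DTT/glycerol buffer and was followed by washing, 0.1% formaldehyde crosslinking, proximity ligation (BsaI/T4 ligase, 1 h, 37 °C), PCR amplification and sequencing on an Illumina NextSeq500. Binding signal is the ratio of a hexamer's read frequency for a factor to its frequency for the tag-only sample.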

A further assay deals with ETV5 (Homo sapiens, UniProt P41161 1-510). To be noted: protein: recombinant; tags: N-terminal GST; dsDNA, one strand shown. The method in brief: as §1
ETV5, sequence (P41161 whole entry): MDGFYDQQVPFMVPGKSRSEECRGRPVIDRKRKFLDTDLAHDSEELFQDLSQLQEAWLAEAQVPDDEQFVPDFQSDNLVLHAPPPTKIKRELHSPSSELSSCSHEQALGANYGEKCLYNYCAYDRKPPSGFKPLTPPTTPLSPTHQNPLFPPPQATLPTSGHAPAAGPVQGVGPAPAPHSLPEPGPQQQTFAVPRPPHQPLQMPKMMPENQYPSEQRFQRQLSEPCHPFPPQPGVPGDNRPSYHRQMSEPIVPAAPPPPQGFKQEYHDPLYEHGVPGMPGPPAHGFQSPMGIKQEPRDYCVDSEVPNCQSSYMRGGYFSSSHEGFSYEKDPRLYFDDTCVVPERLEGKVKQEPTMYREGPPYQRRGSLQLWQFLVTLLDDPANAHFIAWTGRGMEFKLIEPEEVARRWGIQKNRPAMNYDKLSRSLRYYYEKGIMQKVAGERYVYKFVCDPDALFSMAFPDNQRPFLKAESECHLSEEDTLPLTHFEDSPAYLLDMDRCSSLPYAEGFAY
The next assay addresses HSF1 (Homo sapiens, UniProt Q00613 1-529). The conditions noted are these: protein: recombinant; tags: N-terminal GST; chain copies: 3; dsDNA, one strand shown. The method in brief:
as §1

The next assay has as its target T2, SPIC (Homo sapiens, UniProt Q8N5J4 1-248).
T2 sequence: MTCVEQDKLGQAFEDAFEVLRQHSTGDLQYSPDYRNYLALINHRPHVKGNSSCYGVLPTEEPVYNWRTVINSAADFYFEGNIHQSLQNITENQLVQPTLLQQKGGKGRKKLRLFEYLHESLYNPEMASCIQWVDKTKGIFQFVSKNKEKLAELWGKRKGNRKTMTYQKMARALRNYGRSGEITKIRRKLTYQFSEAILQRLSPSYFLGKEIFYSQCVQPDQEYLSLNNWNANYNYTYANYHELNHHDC
To be noted: protein: recombinant; tags: N-terminal GST; dsDNA, one strand shown. The method in brief:
as §1

For the next assay, the target named is ELF4 (Homo sapiens, UniProt Q99607 1-663). To be noted: protein: recombinant; tags: N-terminal GST; dsDNA, one strand shown. In a few lines: as §1
ELF4, sequence (Q99607 whole entry): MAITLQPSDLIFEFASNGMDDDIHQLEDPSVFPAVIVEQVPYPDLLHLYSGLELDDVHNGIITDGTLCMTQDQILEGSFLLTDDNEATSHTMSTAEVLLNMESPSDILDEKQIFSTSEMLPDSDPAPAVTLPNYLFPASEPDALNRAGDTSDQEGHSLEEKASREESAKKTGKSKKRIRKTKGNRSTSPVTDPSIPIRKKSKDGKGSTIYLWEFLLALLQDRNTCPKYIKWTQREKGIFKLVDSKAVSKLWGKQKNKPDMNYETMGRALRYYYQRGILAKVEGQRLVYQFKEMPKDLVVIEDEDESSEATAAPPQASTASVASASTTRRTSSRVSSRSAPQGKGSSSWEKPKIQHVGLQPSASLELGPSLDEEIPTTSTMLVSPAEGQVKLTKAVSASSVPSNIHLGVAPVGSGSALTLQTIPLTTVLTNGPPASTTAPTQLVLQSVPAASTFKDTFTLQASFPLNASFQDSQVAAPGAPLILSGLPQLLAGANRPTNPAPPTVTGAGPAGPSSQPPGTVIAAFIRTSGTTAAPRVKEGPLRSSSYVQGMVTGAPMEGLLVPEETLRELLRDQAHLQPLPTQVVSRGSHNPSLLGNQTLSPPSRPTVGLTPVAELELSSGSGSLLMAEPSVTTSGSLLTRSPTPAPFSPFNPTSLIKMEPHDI
Another assay has as its target T3, ELK4 (Homo sapiens, UniProt P28324-2 1-405).
T3 sequence: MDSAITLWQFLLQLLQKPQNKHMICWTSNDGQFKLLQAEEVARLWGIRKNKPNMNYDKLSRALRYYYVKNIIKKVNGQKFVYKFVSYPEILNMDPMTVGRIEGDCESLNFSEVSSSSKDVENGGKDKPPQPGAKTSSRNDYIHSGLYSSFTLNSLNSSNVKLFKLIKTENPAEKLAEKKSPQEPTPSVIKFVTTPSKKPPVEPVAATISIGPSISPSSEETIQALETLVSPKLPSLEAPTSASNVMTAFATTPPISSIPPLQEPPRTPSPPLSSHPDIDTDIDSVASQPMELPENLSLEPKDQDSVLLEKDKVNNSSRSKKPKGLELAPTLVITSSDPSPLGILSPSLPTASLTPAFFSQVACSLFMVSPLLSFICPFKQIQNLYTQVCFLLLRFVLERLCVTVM
To be noted: protein: recombinant; tags: N-terminal GST; dsDNA, one strand shown. In a few lines: as §1

Another assay deals with T4, ETV2 (Homo sapiens, UniProt O00321 1-342).
T4 sequence: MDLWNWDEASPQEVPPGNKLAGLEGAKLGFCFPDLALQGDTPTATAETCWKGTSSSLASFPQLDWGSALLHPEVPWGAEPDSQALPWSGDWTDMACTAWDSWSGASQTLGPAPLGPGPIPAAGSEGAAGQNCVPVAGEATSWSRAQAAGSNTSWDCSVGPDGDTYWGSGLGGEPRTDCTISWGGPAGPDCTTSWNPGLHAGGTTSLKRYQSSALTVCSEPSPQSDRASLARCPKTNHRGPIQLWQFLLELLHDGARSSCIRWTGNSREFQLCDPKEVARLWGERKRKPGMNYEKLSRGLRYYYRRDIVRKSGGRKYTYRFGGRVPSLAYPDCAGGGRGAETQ
The conditions noted are these: protein: recombinant; tags: N-terminal GST; dsDNA, one strand shown. The method in brief:
as §1

The next assay concerns the target T5, ELF3 (Homo sapiens, UniProt P78545 1-371).
T5 sequence: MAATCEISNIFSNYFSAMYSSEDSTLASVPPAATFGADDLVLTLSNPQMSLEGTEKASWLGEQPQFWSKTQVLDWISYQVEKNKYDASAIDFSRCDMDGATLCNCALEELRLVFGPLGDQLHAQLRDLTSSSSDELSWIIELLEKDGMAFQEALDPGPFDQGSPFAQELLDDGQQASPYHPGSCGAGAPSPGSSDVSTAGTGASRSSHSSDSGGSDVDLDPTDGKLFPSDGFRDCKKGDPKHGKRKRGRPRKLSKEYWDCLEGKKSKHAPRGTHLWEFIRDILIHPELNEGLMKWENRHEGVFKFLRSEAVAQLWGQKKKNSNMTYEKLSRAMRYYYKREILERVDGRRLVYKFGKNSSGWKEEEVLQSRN
The conditions noted are these: protein: recombinant; tags: N-terminal GST; dsDNA, one strand shown. In a few lines:
as §1

In another assay the target is CRX (Homo sapiens, UniProt O43186 1-299). To be noted: protein: recombinant; tags: N-terminal GST; dsDNA, one strand shown. In a few lines:
as §1

The next assay has as its target ETV1 (Homo sapiens, UniProt P50549 1-477). The conditions noted are these: protein: recombinant; tags: N-terminal GST; dsDNA, one strand shown. In a few lines: as §1
The target of the next assay is T6, ERF (Homo sapiens, UniProt P50548 1-548).
T6 sequence: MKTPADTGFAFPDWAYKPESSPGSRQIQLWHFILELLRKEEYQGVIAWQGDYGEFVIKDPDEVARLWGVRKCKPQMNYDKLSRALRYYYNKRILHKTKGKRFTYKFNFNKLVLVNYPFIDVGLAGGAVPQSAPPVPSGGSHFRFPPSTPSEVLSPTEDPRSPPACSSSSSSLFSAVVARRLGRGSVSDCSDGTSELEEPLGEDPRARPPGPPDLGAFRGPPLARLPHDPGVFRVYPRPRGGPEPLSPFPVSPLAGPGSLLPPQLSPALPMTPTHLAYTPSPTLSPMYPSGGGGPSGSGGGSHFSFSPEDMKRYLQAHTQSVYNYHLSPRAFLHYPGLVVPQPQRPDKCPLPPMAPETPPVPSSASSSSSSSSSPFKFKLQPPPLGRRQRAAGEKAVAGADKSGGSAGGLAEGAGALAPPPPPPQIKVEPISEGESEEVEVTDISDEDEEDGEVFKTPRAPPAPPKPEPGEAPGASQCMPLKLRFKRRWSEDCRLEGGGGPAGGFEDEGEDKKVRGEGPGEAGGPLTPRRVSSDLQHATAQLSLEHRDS
To be noted: protein: recombinant; tags: N-terminal GST; dsDNA, one strand shown. In a few lines:
as §1

For a further assay, the target named is T7, ETV3L (Homo sapiens, UniProt Q6ZN32 1-361).
T7 sequence: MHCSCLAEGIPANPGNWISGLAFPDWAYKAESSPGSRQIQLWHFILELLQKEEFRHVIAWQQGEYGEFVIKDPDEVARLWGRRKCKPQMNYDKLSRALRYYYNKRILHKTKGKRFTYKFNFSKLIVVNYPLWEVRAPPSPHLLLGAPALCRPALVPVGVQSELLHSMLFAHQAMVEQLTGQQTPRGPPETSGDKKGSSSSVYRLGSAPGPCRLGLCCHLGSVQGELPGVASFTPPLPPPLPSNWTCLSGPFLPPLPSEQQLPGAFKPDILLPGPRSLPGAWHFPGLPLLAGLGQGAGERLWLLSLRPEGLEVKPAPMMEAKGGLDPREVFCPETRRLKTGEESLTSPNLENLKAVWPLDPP
To be noted: protein: recombinant; tags: N-terminal GST; dsDNA, one strand shown. The method in brief: as §1

Another assay addresses T8, ETS2 (Homo sapiens, UniProt P15036 1-469).
T8 sequence: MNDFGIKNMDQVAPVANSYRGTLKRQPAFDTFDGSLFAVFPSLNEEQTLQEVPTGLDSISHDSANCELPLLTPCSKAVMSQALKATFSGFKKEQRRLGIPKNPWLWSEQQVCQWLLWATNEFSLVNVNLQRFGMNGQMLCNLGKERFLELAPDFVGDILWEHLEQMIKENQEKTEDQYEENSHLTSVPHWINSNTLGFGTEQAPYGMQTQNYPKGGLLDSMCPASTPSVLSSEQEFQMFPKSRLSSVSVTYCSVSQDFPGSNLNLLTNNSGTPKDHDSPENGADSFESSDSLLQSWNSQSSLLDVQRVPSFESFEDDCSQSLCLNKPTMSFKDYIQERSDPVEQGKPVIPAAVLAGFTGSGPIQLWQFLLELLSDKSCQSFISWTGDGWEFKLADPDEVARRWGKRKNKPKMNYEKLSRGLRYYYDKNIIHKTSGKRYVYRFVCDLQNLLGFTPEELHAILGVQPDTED
To be noted: protein: recombinant; tags: N-terminal GST; dsDNA, one strand shown. In a few lines:
as §1

For another assay, the target named is T9, SPDEF (Homo sapiens, UniProt O95238 1-335).
T9 sequence: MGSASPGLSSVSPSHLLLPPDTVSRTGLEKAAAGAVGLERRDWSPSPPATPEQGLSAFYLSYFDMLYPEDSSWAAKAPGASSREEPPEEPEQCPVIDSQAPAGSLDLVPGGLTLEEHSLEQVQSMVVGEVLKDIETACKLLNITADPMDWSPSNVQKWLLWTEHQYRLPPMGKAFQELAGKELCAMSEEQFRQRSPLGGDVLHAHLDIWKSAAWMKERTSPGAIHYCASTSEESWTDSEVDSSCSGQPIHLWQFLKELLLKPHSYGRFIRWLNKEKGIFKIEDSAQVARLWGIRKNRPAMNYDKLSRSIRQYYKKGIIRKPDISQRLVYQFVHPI
The conditions noted are these: protein: recombinant; tags: N-terminal GST; dsDNA, one strand shown. The method in brief: as §1

In the next assay the target is T10, ETV7 (Homo sapiens, UniProt Q9Y603 1-341).
T10 sequence: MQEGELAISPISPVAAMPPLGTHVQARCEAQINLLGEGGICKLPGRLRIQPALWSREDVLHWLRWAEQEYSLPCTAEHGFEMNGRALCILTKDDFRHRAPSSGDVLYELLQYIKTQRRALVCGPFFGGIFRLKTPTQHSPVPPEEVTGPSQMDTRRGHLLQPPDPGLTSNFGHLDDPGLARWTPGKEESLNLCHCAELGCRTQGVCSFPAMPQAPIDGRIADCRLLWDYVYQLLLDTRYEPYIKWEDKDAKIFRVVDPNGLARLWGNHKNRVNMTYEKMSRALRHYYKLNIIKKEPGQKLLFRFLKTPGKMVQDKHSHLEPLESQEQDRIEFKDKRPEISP
To be noted: protein: recombinant; tags: N-terminal GST; dsDNA, one strand shown. The method in brief: as §1

In another assay the target is T11, ELF5 (Homo sapiens, UniProt Q9UKW6-2 1-255).
T11 sequence: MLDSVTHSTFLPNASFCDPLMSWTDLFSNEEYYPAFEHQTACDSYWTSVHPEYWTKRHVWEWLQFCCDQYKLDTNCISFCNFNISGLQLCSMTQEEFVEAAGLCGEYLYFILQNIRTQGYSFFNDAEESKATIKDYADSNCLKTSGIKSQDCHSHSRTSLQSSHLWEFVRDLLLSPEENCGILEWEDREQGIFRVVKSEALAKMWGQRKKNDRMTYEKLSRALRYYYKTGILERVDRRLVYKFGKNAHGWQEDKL
The conditions noted are these: protein: recombinant; tags: N-terminal GST; dsDNA, one strand shown. In a few lines: as §1

The target of a further assay is T12, ETV3 (Homo sapiens, UniProt P41162-2 1-143).
T12 sequence: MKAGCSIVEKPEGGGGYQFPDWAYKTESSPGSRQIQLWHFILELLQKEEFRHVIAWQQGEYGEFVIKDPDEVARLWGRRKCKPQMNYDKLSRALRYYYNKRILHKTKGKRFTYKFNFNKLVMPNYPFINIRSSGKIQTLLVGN
To be noted: protein: recombinant; tags: N-terminal GST; dsDNA, one strand shown. In a few lines:
as §1

The target of a further assay is ETV6 (Homo sapiens, UniProt P41212 1-452). To be noted: protein: recombinant; tags: N-terminal GST; dsDNA, one strand shown. The method in brief:
as §1

HSF1, sequence (Q00613 whole entry): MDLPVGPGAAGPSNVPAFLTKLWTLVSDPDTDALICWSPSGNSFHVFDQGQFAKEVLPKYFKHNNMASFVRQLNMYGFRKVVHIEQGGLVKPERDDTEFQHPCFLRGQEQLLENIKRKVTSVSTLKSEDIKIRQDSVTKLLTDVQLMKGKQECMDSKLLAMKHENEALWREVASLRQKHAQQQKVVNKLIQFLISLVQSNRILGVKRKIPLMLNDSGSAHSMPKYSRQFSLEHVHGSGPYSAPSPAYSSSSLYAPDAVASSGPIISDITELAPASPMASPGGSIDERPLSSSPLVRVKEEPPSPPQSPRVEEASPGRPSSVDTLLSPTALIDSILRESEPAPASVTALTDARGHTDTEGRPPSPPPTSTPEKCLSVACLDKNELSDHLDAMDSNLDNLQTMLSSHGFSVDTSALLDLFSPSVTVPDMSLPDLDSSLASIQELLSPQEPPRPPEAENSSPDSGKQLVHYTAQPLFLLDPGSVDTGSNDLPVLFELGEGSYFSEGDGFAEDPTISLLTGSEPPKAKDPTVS
ETV1, sequence (P50549 whole entry): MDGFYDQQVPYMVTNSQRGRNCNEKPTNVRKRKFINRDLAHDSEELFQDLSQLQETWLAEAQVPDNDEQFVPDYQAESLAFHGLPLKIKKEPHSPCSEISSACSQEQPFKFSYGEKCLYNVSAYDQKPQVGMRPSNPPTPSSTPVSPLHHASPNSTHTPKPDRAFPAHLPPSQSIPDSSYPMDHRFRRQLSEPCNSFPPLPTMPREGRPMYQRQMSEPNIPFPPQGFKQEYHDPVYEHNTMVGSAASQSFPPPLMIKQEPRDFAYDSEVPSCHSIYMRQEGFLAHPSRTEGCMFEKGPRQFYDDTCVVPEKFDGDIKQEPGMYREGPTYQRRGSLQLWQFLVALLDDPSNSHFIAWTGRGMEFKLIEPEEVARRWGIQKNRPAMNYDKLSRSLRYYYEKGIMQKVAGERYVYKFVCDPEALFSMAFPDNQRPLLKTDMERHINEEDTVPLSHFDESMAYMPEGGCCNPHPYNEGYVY
ETV6, sequence (P41212 whole entry): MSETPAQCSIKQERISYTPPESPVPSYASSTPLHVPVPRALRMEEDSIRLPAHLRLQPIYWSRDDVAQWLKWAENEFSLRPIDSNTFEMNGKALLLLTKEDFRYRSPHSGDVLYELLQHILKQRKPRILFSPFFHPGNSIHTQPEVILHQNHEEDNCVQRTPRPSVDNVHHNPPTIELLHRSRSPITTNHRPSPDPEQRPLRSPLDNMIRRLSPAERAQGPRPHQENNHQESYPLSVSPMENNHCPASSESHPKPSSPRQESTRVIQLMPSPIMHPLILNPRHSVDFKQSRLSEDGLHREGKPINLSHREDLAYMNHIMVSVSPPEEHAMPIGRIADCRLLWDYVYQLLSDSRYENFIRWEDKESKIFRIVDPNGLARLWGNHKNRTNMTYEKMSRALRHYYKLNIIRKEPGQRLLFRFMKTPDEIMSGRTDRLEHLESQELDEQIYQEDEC
CRX, sequence (O43186 whole entry): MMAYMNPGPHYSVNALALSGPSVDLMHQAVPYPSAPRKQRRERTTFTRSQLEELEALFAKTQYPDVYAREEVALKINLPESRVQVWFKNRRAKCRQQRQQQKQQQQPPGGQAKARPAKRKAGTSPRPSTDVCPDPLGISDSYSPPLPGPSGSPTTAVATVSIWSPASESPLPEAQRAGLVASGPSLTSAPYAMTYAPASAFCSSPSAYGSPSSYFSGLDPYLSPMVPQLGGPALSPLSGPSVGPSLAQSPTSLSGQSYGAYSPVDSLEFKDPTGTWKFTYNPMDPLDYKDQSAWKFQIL

For the sequence ACTCTG, the binding signal with FEV is 1.27 fold enrichment (6-mer frequency, TF over GST control); with ETV5, 1.27 fold enrichment (6-mer frequency, TF over GST control); with HSF1, 1.12 fold enrichment (6-mer frequency, TF over GST control); in the assay with SPIC it was 1.51 fold enrichment (6-mer frequency, TF over GST control); with ELF4, 1.24 fold enrichment (6-mer frequency, TF over GST control); in the assay with ELK4, 1.23 fold enrichment (6-mer frequency, TF over GST control). In addition, the binding signal was 1.23 fold enrichment (6-mer frequency, TF over GST control) in the assay with ETV2; 1.15 fold enrichment (6-mer frequency, TF over GST control) with ELF3; 1.12 fold enrichment (6-mer frequency, TF over GST control) in the assay with CRX; 1.25 fold enrichment (6-mer frequency, TF over GST control) with ETV1; 1.43 fold enrichment (6-mer frequency, TF over GST control) in the assay with ERF; 1.28 fold enrichment (6-mer frequency, TF over GST control) in the assay with ETV3L. The binding signal was 1.29 fold enrichment (6-mer frequency, TF over GST control) with ETS2; 1.16 fold enrichment (6-mer frequency, TF over GST control) with SPDEF; 1.21 fold enrichment (6-mer frequency, TF over GST control) with ETV7; 1.2 fold enrichment (6-mer frequency, TF over GST control) with ELF5; 1.27 fold enrichment (6-mer frequency, TF over GST control) in the assay with ETV3; 1.23 fold enrichment (6-mer frequency, TF over GST control) with ETV6.
